Only some compounds are listed: those with a hit (about 8% of all), similar ones and a draw of the others.
Lassa entry inh: blocks Lassa virus binding to or entry into cells. AID 540256. Potency, µM (doses to about 37.9 µM), inactives show at the highest dose activity change, negative = inhibition, most hits filed as inhibitors. Lassa virus pseudotype entry inhibition, cell reporter. 1.2% of 300,000 active; calls by dose curve; tested in HEK293 cells; also: potency is read from the fitted curve at half-maximal effect; % is scaled to controls: 0 for no effect and ±100 for the full control effect; nearly all actives have a fitted effect of over 50% in size
MARV entry inh: Marburg virus entry inhibition; Marburg virus pseudotyped entry inhibition, cell reporter; Potency, µM (series often up to 37.8 µM), for the others: top-dose activity change, negative = inhibition, actives largely listed as inhibitors; 1.8% of 300,000 active; AID 540276; calls by dose curve; tested in HEK293 cells; also: potency is read from the fitted curve at half-maximal effect; % is scaled to controls: 0 for no effect and ±100 for the full control effect
SARS PLpro yeast: SARS-CoV PLP inhibition in yeast. 0.19% of 330,000 active. AID 485353. S. cerevisiae expressing SARS-CoV PLpro, growth rescue. Potency, µM (doses to about 32.9 µM), for inactives: top-dose activity, positive = growth rescue, hits mostly activators; calls by dose curve; also: potency is read from the fitted curve at half-maximal effect; 0% is about no effect; nearly all actives have a fitted effect of over 55% in size
FMDV inh: blocks foot and mouth disease virus | FMDV antiviral cell-based qHTS | Potency, µM (titrated, usually from 57.9 µM), without a hit: top-dose activity change, negative = inhibition, usual class: inhibitors | 1.2% of 410,000 active; calls by dose curve; tested in HEK293T cells; also: read-out not given here; potency is read from the fitted curve at half-maximal effect; % is scaled to controls: 0 for no effect and ±100 for the full control effect; nearly all actives have a fitted effect of over 45% in size
HCMV antiviral: inhibitors of human cytomegalovirus; HFF cells, HCMV-luciferase reporter, 72 h; active compounds read low; activity change, negative = inhibition, % at 57.5 µM; 4.5% of 410,000 active; in the data active = activity change below about -60%; inconclusive = no clear call, values can overlap the other calls; inactive = above about -39%; also: % is scaled to controls: 0 for no effect and ±100 for the full control effect
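After 16 h attachment at 37C, HFF cells received test compound and HCMV-luciferase (1 PFU/cell); reporter luminescence read 72 h later, data normalized against buffer-only and known inhibitor Salinomycin.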
HCV inhibitor: blocks hepatitis C virus; Huh7.5.1 HCVcc-Cre infection, luciferase reporter, 44 h; Potency, µM (highest dose often 41.8 µM), without a hit: at the top dose activity change, negative = inhibition, most hits filed as inhibitors; 3.4% of 340,000 active; AID 651820; active = well fitted inhibition curve with a large enough effect; inconclusive = small, poorly fitted or top-dose-only effect, or another doubt; inactive = no such curve, though single readings can be large or run the other way; also: potency is read from the fitted curve at half-maximal effect; % is scaled to controls: 0 for no effect and ±100 for the full control effect
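Reporter virus HCVcc-Cre (~0.5 moi) infects cells exposed to compound; seeding density 1,000 cells/well with 4 h settling beforehand. Luminescence, 15 sec read, taken 44 h post-infection following a 15 min RT substrate incubation.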
* = called active by the depositor; u = inconclusive; x = no result given; [ ] = remark or other dose.

SMILES	Lassa entry inh	MARV entry inh	SARS PLpro yeast	FMDV inh	HCMV antiviral	HCV inhibitor
COc1cc(OC)cc(C(=O)NCc2ccc3c(c2)CCN3C(=O)c2ccccc2)c1	u	x	x	-4.8%	u	x
CCOc1cc(C=NNC(=O)c2cccc(S(=O)(=O)N3CCCC3)c2)ccc1O	x	x	-1.5%	u	0.0	-16.9%
CCN(CC)c1nn2c(=O)c(C(=O)NCCc3cccc(C)c3)cnc2s1	u	x	x	0.0%	-32.6	x
Cc1ccc(CNC(=O)C2CCN(C(=O)c3cnn(-c4ccccc4)c3-n3cccc3)CC2)cc1	x	-12.7%[46.1 µM]	x	-20.5%	43.0	x
C=CCn1c(O)c(/C=C2/C=CC=N2)c(=O)[nH]c1=O	x	x	2.6%	-5.7%	14.8	-0.1%
COC(=O)[C@@H]1[C@@H](CO)[C@@H]2Cn3c(ccc(Br)c3=O)[C@H]1N2C(=O)c1ccncc1	x	x	x	x	-3.0	x
CCCNC(=O)N1CCCN(S(=O)(=O)c2ccc3c(ccn3CC)c2)CC1	-23.8%[46.1 µM]	x	x	-2.3%	-6.4	x
Cc1cc(C)cc(NC(=O)CCn2c(=O)c3cccn3c3ccccc32)c1	x	x	-1.2%	u	-14.1	3.16µM*
CCOc1ccccc1NC(=O)CN(CCc1ccccc1)S(=O)(=O)c1ccc(C)cc1	-6.3%[46.1 µM]	x	x	21.7%	-1.4	x
O=C(Nc1cccc(C(F)(F)F)c1)C1CCCN1S(=O)(=O)c1cccc2cccnc12 (stereo not drawn)	u	u	-0.2%	u	-92.5*	u
CC1N(C)c2cc(NC(=O)c3ccco3)ccc2C1(C)C (stereo not drawn)	u	u	-10.8%	23.0%	-69.9*	-27.9%
COc1ccc2ccccc2c1CN1CCCC(CO)C1 (stereo not drawn)	4.1%	-22.9%	1.2%	-0.7%	-2.9	-10.7%
CCCN1C(C(=O)c2ccccc2)=C(OC(=O)c2ccc(C)cc2)c2ccccc2S1(=O)=O	u	-6.5%[46.1 µM]	x	-13.5%	-84.6*	x
CCOC(=O)C1=C(C)NC(=S)NC1c1ccc(-c2ccc(Cl)cc2)o1 (stereo not drawn)	-5.2%	12.6µM*	-2.8%	u	-31.8	u
C(=N\n1cnc2ccccc21)/c1cccnc1	u	3.2%	10.5%	47.1%	-10.1	-8.6%
Cc1cccc(Nc2n[nH]c(C)c2[N+](=O)[O-])c1	u	12.6µM*	-22.5%	22.5%	87.9	-21.5%
Nc1nc(N)c(Cc2ccc(Cl)cc2Cl)c(N)n1	-0.2%	-26.2%	3.2%	u	-73.5*	u
CCSc1nc(O)c([C@H]2OC(=O)c3c2ccc(OC)c3OC)c(=O)n1-c1ccccc1	x	-0.1%	x	x	x	x
Cc1cc(C)c2c(n1)nn1c(C)c(CCC(=O)NCc3ccc(Cl)cc3)c(C)nc21	u	1.1%[46.1 µM]	x	5.8%	13.5	x
COc1ccc(NC(=O)c2cc(-c3cc(Cl)ccc3OC)n[nH]2)c(OC)c1	x	x	x	-16.7%	-34.9	x
CCc1nc(SCC(=O)O)c(C#N)cc1C	16.3%	-0.8%	-5.1%	x	0.9	-4.0%
CCOc1ccc(C(=O)c2cn(CC(=O)Nc3ccc(C)c(C)c3)c3ccc(OCC)cc3c2=O)cc1	1.4%[46.1 µM]	1.2%[46.1 µM]	x	0.0%	3.8	x
CN1C2CCC1/C(=C\c1ccc(F)cc1)C(=O)/C2=C/c1ccc(F)cc1	-26.9%	u	-15.1%	-4.6%	-103.4*	u
Nc1ccc(Br)c[n+]1Cc1cccc2cccnc12	-17.4%[46.1 µM]	10µM*	0.8%	-16.9%	-20.2	-4.0%
CCCC(=O)Nc1ccc2c(c1)C(=O)NC2=O	x	x	-2.7%	-19.5%	u	8.5%
SMILES	Lassa entry inh	MARV entry inh	SARS PLpro yeast	FMDV inh	HCMV antiviral	HCV inhibitor
CN1C(=O)C[C@@H](N2CCN(c3ccc(Cl)c(Cl)c3)CC2)C1=O	x	-7.5%	x	x	x	x
Cc1ccc(NC(=O)c2ccc(Cl)c(S(=O)(=O)N3CCCC3)c2)nc1	-12.3%[46.1 µM]	-18.0%	-3.1%	u	u	u
CN1CCN(/N=C/c2ccc(-c3ccccc3)cc2)CC1	u	u	-7.3%	1.0%	-85.5*	-26.7%
CC(C)NC(=O)c1cnc2sc(N3CCCCCC3)nn2c1=O	1.0%[46.1 µM]	x	x	-7.1%	1.6	x
O=C(NCCc1ccccc1)c1ccc2c(c1)OCO2	1.12µM*	1.26µM*	-3.9%	7.94µM*	-78.7*	6.6%
CC(C(=O)NC1C=CS(=O)(=O)C1)N1C(=O)/C(=C\c2ccccc2)SC1=S (stereo not drawn)	x	x	x	-21.9%	u	3.0%
CC(O)(COc1ccccc1)c1ccc2c(c1)CN(Cc1cccc3ncccc13)CCO2 (stereo not drawn)	x	x	x	-24.1%	x	x
Cc1ccc2nc(-c3ccc(NC(=O)CSc4ccccc4)cc3)[nH]c2c1	u	u	-3.3%	x	u	11.2µM*
Fc1cccc(CNc2ncnc3ccc(-c4ccc5c(c4)OCO5)cc23)c1	x	x	3.2%	u	-92.1*	x
Fc1ccccc1-c1nc(N2CCN(c3cccc(Cl)c3)CC2)c2ccccc2n1	-21.4%[46.1 µM]	x	x	u	2.0	x
O=C(O)Cc1sc(Nc2ccccc2Cl)nc1-c1ccccc1	u	28.0%[46.1 µM]	x	32.5%	-61.0*	x
CN(C(=O)COc1ccccc1C(=O)NCCOc1ccccc1)c1ccccc1	11.2µM*	u	19.2%	8.91µM*	-93.3*	8.91µM*
c1c2c(cc3sc(N4CCOCC4)nc13)OCCO2	5.17µM*	u	-12.8%	-86.2%	u	6.0%
COc1cccc(CN2C(=O)C(C)N(C(=O)c3ccccc3)c3ccccc32)c1 (stereo not drawn)	u	10µM*	0.4%	u	-71.4*	u
CC(C)c1ccc(OCC(O)CNC(C)c2ccccc2)cc1 (stereo not drawn)	u	u	-0.4%	-11.1%	-23.5	u
CC(C)Nc1nc(-c2cccnc2)nc(-c2ccccc2)c1C#N	x	x	2.3%	u	x	u
COc1ccc(C2c3ccc4ccccc4c3Oc3ncn(CCCN(C)C)c(=N)c32)cc1 (stereo not drawn)	u	1.78µM*	-0.9%	0.9%	-63.8*	u
CCn1c(CN2c3ccccc3Sc3ccccc32)n[nH]c1=S	-8.2%[46.1 µM]	u	1.5%	-21.2%	-62.0*	3.9%
CN(C)c1ncnc2c1ncn2C1OC(CO)C(O)C1O (stereo not drawn)	u	u	-1.0%	-18.4%	1.7	4.47µM*
CCOc1cc2nc(-c3ccc(OC)c(OC)c3)nc(N3CCOCC3)c2cc1OC	u	2.51µM*	8.1%	u	53.0	u
CCn1c(CNC(=O)c2ccc(OC)cc2)nnc1SCC(=O)Nc1ccc(OC)cc1	2.8%[46.1 µM]	2.5%[46.1 µM]	x	-3.8%	22.0	x
CCN(c1cccc(C)c1)S(=O)(=O)c1ccc2c(c1)CCCN2C(C)=O	u	u	7.4%	-14.3%	u	-14.3%
CCOC(=O)Cn1c(=O)n(-c2ccccc2OC)c2nc(-c3ccc(C(C)C)cc3)nc(C(N)=O)c21	u	x	x	-17.5%	5.8	x
COc1ccc(Oc2nc3c(c(=O)n(C)c(=O)n3C)n2Cc2cccc(OC)c2)cc1	u	-3.5%	-3.5%	u	27.7	14.7%
